# In PubChem BioAssay (NCATS):
# Records with an inconclusive call do not appear. Activity calls are given as the source filed them. Calls come from the whole dose curve; as a rule, active = well fitted curve in the direction sought with a large enough effect; inconclusive = small, poorly fitted or top-dose-only effect, or another doubt; inactive = no such curve, though single readings can be large; an effect the other way counts as inactive or inconclusive.
# Columns and labels:
# [1] = Quantitative High-Throughput drug screen in 47 multiple myeloma cell lines against the NCATS MIPE library collection: ARD_JJKsccE7 cell viability assay (AID 1918929; note: potency is the fitted concentration of half-maximal effect)
# Procedure, shortened: (§1)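 CellTiter-Glo ATP luminescence gave viability after 48 h compound treatment at 37C of 500 multiple myeloma cells per well. Normalisation used DMSO-only wells as 100% and media-only wells as 0% viability; primary qHTS of approved and investigational drugs.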
# [2] = Quantitative High-Throughput drug screen in 47 multiple myeloma cell lines against the NCATS MIPE library collection: JIM1_ECACC cell viability assay (AID 1918964; note: potency is the fitted concentration of half-maximal effect)
# Procedure, shortened: as §1
# [3] = Quantitative High-Throughput drug screen in 47 multiple myeloma cell lines against the NCATS MIPE library collection: INA6_PLB cell viability assay (AID 1918965; note: nearly all actives have a fitted effect of over 55% in size; note: potency is the fitted concentration of half-maximal effect)
# Procedure, shortened: (§2)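 Myeloma cells (500 per well) were exposed to MIPE 4.0 compounds by pin transfer and incubated 48 hours at 37C, 5% CO2. Viability was read as ATP by CellTiter-Glo luminescence, normalised to DMSO (100%) and media-only (0%) wells.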
# [4] = Quantitative High-Throughput drug screen in 47 multiple myeloma cell lines against the NCATS MIPE library collection: H1112_PLB cell viability assay (AID 1918967; note: nearly all actives have a fitted effect of over 30% in size; note: potency is the fitted concentration of half-maximal effect)
# Procedure, shortened: as §1
# [5] = Quantitative High-Throughput drug screen in 47 multiple myeloma cell lines against the NCATS MIPE library collection: KHM11_PLB cell viability assay (AID 1918962); note: nearly all actives have a fitted effect of over 35% in size; note: potency is the fitted concentration of half-maximal effect
# Procedure, shortened: (§3)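 CellTiter-Glo luminescence (ATP) after 48 h compound exposure, 37C/5% CO2; 500 cells/well; MIPE 4.0 approved/investigational drugs pinned in; DMSO = 100%, media only = 0% viability.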
# [6] = Quantitative High-Throughput drug screen in 47 multiple myeloma cell lines against the NCATS MIPE library collection: JIM3_ECACC cell viability assay (AID 1918963; note: nearly all actives have a fitted effect of over 35% in size; note: potency is the fitted concentration of half-maximal effect)
# Procedure, shortened: as §3
# [7] = Quantitative High-Throughput drug screen in 47 multiple myeloma cell lines against the NCATS MIPE library collection: JJN3_DSMZ cell viability assay (AID 1918966; note: nearly all actives have a fitted effect of over 50% in size; note: potency is the fitted concentration of half-maximal effect)
# Procedure, shortened: as §1
# [8] = Quantitative High-Throughput drug screen in 47 multiple myeloma cell lines against the NCATS MIPE library collection: KMM1_JCRB cell viability assay (AID 1918960); note: nearly all actives have a fitted effect of over 30% in size; note: potency is the fitted concentration of half-maximal effect
# Procedure, shortened: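 Myeloma cells at 500 per well in 1536-well format treated with MIPE 4.0 library by pin transfer for 48 h at 37C, 5% CO2. Viability from ATP luminescence (CellTiter-Glo), normalized to DMSO (100%) and media-only (0%) wells.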
# [9] = Quantitative High-Throughput drug screen in 47 multiple myeloma cell lines against the NCATS MIPE library collection: Karpas620_DSMZ cell viability assay (AID 1918959); note: nearly all actives have a fitted effect of over 30% in size
# Procedure, shortened: as §3
# [10] = Quantitative High-Throughput drug screen in 47 multiple myeloma cell lines against the NCATS MIPE library collection: Karpas417_ECACC cell viability assay (AID 1918961); settings: Karpas417 myeloma viability, CellTiter-Glo ATP luminescence, 48 h; viability (% of DMSO): at 45.8 µM (top of the series); note: potency is the fitted concentration of half-maximal effect
# Procedure, shortened: as §2
smiles,measurement,setting,value
Cc1ccc(-n2[nH]c(C)c(N=Nc3cccc(-c4cccc(C(=O)O)c4)c3O)c2=O)cc1C,Potency,[1],inactive
same,Potency,[2],13200 nM (active)
same,Potency,[3],23500 nM (active)
same,Potency,[4],20900 nM (active)
C=CC(=O)Nc1cccc(Nc2nc(NC3CCC(N(C)C)CC3)nc3c2ncn3C(C)C)c1 (stereo not drawn),Potency,[1],10.5 nM (active)
same,Potency,[5],372 nM (active)
same,Potency,[6],332 nM (active)
same,Potency,[3],296 nM (active)
same,Potency,[7],10.5 nM (active)
same,Potency,[4],41.8 nM (active)
CCOc1cc2ncc(C#N)c(Nc3ccc(OCc4ccccn4)c(Cl)c3)c2cc1NC(=O)C=CCN(C)C,Potency,[1],662 nM (active)
same,Potency,[8],935 nM (active)
same,Potency,[5],935 nM (active)
same,Potency,[2],418 nM (active)
same,Potency,[3],264 nM (active)
same,Potency,[7],5900 nM (active)
COc1cc([C@@H]2c3cc4c(cc3[C@H](O)[C@H]3COC(=O)[C@@H]23)OCO4)cc(OC)c1OC,Potency,[1],59 nM (active)
same,Potency,[5],105 nM (active)
same,Potency,[3],148 nM (active)
same,Potency,[7],526 nM (active)
same,Potency,[4],526 nM (active)
Cc1cncc2cccc(S(=O)(=O)N3CCCN(C(=O)CN)C[C@@H]3C)c12,Potency,[1],16600 nM (active)
same,Potency,[6],inactive
same,Potency,[3],16600 nM (active)
same,Potency,[4],20900 nM (active)
CC1(C)O[C@@H]2C[C@H]3[C@@H]4CCC5=CC(=O)C=C[C@]5(C)[C@@H]4[C@@H](O)C[C@]3(C)[C@]2(C(=O)CO)O1,Potency,[1],5.3 nM (active)
same,Potency,[6],inactive
same,Potency,[4],inactive
O=C(C=CC=Cc1ccc2c(c1)OCO2)N1CCCCC1,Potency,[1],inactive
same,Potency,[5],inactive
same,Potency,[7],inactive
same,Potency,[4],inactive
CCC(C(=O)O)C1CCC(C)C(C(C)C(O)C(C)C(=O)C(CC)C2OC3(C=CC(O)[C@@]4(CC[C@](C)(C5CC[C@@](O)(CC)C(C)O5)O4)O3)C(C)CC2C)O1 (stereo partly drawn),Potency,[1],209 nM (active)
same,Potency,[5],14800 nM (active)
same,Potency,[6],1480 nM (active)
same,Potency,[2],332 nM (active)
same,Potency,[3],1660 nM (active)
same,Potency,[7],1050 nM (active)
same,Potency,[4],8330 nM (active)
CC(=O)NC(CS)C(=O)O (stereo not drawn),Potency,[1],inactive
same,Potency,[8],inactive
same,Potency,[5],inactive
same,Potency,[6],inactive
same,Potency,[3],2960 nM (active)
same,Potency,[4],inactive
Cc1cc(-c2nnc3n2CCCCC3)c(C)n1-c1ccccc1,Potency,[1],inactive
same,Potency,[3],inactive
same,Potency,[4],inactive
O=c1[nH]c(=O)n([C@H]2C[C@@H](O)[C@@H](CO)O2)cc1C=CBr,Potency,[9],inactive
same,Potency,[8],inactive
same,viability (% of DMSO),[10],90.1% (active)
same,Potency,[6],inactive
same,Potency,[2],inactive
same,Potency,[3],inactive
same,Potency,[7],inactive
same,Potency,[4],inactive
COc1ccc(C=Cc2cc(OC)c(OC)c(OC)c2)cc1NC(=O)[C@H](N)CO,Potency,[1],11.8 nM (active)
same,Potency,[10],590 nM (active)
same,Potency,[5],inactive
same,Potency,[3],1 nM (active)
same,Potency,[7],23.5 nM (active)
CC[C@@]1([C@@H]2O[C@@H]([C@H]3O[C@@](O)(CO)[C@H](C)C[C@H]3C)C[C@H]2C)CC[C@H]([C@]2(C)CC[C@]3(C[C@H](O)[C@@H](C)[C@@H]([C@@H](C)[C@@H](OC)[C@H](C)C(=O)O)O3)O2)O1,Potency,[1],911 nM (active)
same,Potency,[5],512 nM (active)
same,Potency,[6],229 nM (active)
same,Potency,[2],64.5 nM (active)
same,Potency,[3],257 nM (active)
same,Potency,[7],257 nM (active)
C[C@H]1COc2c(N3CCN(C)CC3)c(F)cc3c(=O)c(C(=O)O)cn1c23,Potency,[9],inactive
same,Potency,[8],inactive
same,Potency,[10],inactive
same,Potency,[6],inactive
same,Potency,[2],inactive
same,Potency,[3],inactive
same,Potency,[4],inactive
C[C@]12CCC(=O)C=C1[C@@H]1CC1[C@H]1[C@H]3[C@@H]4C[C@H]4[C@@]4(CCC(=O)O4)[C@@]3(C)CC[C@H]12 (stereo partly drawn),Potency,[1],18700 nM (active)
same,Potency,[8],20900 nM (active)
same,Potency,[3],20900 nM (active)
same,Potency,[7],inactive
same,Potency,[4],inactive
CC[C@]12C=CCN3CC[C@@]4(c5cc([C@@]6(C(=O)OC)C[C@H]7C[C@@H](C(C)(F)F)CN(Cc8c6[nH]c6ccccc86)C7)c(OC)cc5N(C)[C@H]4[C@@](O)(C(=O)OC)[C@H]1OC(C)=O)[C@@H]32,Potency,[1],4.2 nM (active)
same,Potency,[8],8.3 nM (active)
same,Potency,[3],1 nM (active)
same,Potency,[7],1480 nM (active)
same,Potency,[4],37.2 nM (active)
CCOC(=O)C1=C(C)NC(=S)NC1c1cccc(O)c1 (stereo not drawn),Potency,[1],833 nM (active)
same,Potency,[8],469 nM (active)
same,Potency,[2],296 nM (active)
same,Potency,[3],26.4 nM (active)
CCCCCCCN(CC)CCCC(O)c1ccc(NS(C)(=O)=O)cc1 (stereo not drawn),Potency,[1],20900 nM (active)
same,Potency,[8],20900 nM (active)
same,Potency,[7],inactive
CCCNS(=O)(=O)Nc1ncnc(OCCOc2ncc(Br)cn2)c1-c1ccc(Br)cc1,Potency,[1],inactive
same,Potency,[8],inactive
same,Potency,[6],inactive
same,Potency,[3],inactive
same,Potency,[7],inactive
same,Potency,[4],inactive
c1coc(CNc2ncnc3nc[nH]c23)c1,Potency,[1],inactive
same,Potency,[8],inactive
same,Potency,[3],inactive
same,Potency,[4],inactive
COc1cc(N2CCC(C(N)=O)CC2)ccc1Nc1nc(N)c(Cl)c(Nc2ccccc2S(=O)(=O)C(C)C)n1,Potency,[1],59 nM (active)
same,Potency,[6],166 nM (active)
same,Potency,[2],46.9 nM (active)
same,Potency,[3],7430 nM (active)
same,Potency,[7],105 nM (active)
same,Potency,[4],148 nM (active)
CC(=CC(=O)Nc1ccccc1C(=O)O)c1ccc2ccccc2c1,Potency,[1],14800 nM (active)
same,Potency,[2],590 nM (active)
N#CC(=C(O)c1ccc(Cl)cc1Cl)c1nc2cc(Cl)ccc2c(=O)[nH]1,Potency,[1],inactive
same,Potency,[5],inactive
same,Potency,[6],inactive
same,Potency,[3],inactive
COc1cc(C[C@@H](CO)[C@H](CO)Cc2ccc(O)c(OC)c2)ccc1O,Potency,[1],9350 nM (active)
same,Potency,[10],5900 nM (active)
same,Potency,[6],2640 nM (active)
same,Potency,[3],1180 nM (active)
same,Potency,[4],372 nM (active)
